An excerpt weighted towards active compounds, which were near 11% of everything screened.
HEK293 tox: Cytotoxic Profiling in HEK 293 Cell Line of Diverse Libraries Using Quantitative High-Throughput Screening; HEK 293 viability, ATP luminescence (CellTiter-Glo), 48-72 h; Potency, µM (doses to about 115 µM), hits mostly inhibitors; 94,000 compounds, 6.6% hits; also: nearly all actives have a fitted effect of over 60% in size
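ATP-coupled CellTiter-Glo luminescence served as viability read-out, recorded 10 min after reagent addition at room temperature. HEK 293 cells, 250 cells/well, had been incubated with pintool-transferred compound for 48 or 72 hr at 37 degree Celsius.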
hNpr1 antagonist: Natriuretic polypeptide receptor (hNpr1) antagonism - Primary qHTS; Atrial natriuretic peptide receptor 1 (Homo sapiens), P16066; HEK293 hNpr1 GloSensor cGMP, ANP-stimulated luminescence; Potency, µM (highest dose often 46.3 µM), hits mostly inhibitors; 76,000 compounds, 1.6% hits; AID 1347048, 2019; calls by dose curve; also: nearly all actives have a fitted effect of over 60% in size
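Compound pre-incubated 30 min at room temperature on GloSensor-loaded HEK293 cells stably carrying hNpr1 and the pGS-40F cGMP biosensor. Stimulation uses hNppA at 0.1 nM final; luminescence is taken at baseline and 20 min post-agonist.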
FLuc inh: Firefly luciferase inhibition profiling of diverse chemical library using quantitative high-throughput screening. purified P. pyralis luciferase, luminescence, biochemical. 76,000 compounds, 2.5% hits. Potency, µM (highest dose often 115 µM), actives largely listed as inhibitors. Luciferin 4-monooxygenase (Photinus pyralis), P08659; also: nearly all actives have a fitted effect of over 65% in size
Target sequence (P08659 whole entry, looked up): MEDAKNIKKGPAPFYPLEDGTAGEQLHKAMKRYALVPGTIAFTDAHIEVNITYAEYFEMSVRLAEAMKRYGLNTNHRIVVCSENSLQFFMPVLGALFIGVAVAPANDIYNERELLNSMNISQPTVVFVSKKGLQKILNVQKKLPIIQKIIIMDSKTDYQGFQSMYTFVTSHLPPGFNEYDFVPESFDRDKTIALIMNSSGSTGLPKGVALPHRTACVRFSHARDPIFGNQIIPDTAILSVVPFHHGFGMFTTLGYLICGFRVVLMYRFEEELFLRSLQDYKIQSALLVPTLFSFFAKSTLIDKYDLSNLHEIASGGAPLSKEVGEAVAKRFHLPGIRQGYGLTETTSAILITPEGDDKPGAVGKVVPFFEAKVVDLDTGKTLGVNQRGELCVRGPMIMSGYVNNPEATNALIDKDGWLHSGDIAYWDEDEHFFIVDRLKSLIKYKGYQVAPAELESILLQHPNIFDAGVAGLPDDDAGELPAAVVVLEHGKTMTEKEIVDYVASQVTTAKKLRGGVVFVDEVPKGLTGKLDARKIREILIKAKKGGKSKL
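FLuc 10nM, D-luciferin 10uM, ATP 10uM, Mg acetate 10mM, Tris acetate pH 7.5, Tween/BSA; cpd qHTS; enzyme added last; CCD luminescence.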
NIH3T3 tox: Cytotoxic Profiling in NIH 3T3 Cell Line of Diverse Libraries Using Quantitative High-Throughput Screening. NIH 3T3 viability, CellTiter-Glo ATP luminescence, 48-72 h. Potency, µM (titrated, usually from 96.7 µM), actives largely listed as inhibitors. 94,000 compounds, 4.3% hits; also: nearly all actives have a fitted effect of over 55% in size
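Luminescent ATP readout (CellTiter-Glo, 10 min RT) after 48 or 72 hr compound exposure of NIH 3T3 cells seeded at 400 cells/well in 1536-well format; quantitative HTS.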
Each line names hits and unclear results; the compound was inactive in the other large screens. Unless noted, calls follow the shape of the dose curve; as a rule, active = well fitted curve in the direction sought with a large enough effect; inconclusive = small, poorly fitted or top-dose-only effect, or another doubt; inactive = no such curve, though single readings can be large; an effect the other way counts as inactive or inconclusive.

COc1cccc(CC(=O)N2CCC(C3CCN(C(C)=O)CC3)C2)c1 (configuration not stated)	none (no result: hNpr1 antagonist, FLuc inh)
COc1cccc(-c2nc(CN3CCCC3=O)no2)c1	FLuc inh inconclusive
O=C1CCCCC(C(=O)NCc2ccc(OC(F)(F)F)cc2)N1 (configuration not stated)	none (no result: hNpr1 antagonist, FLuc inh)
COc1ccc(-c2noc([C@@H]3Cc4nc[nH]c4CN3C(=O)NC3CCCCC3)n2)cc1	FLuc inh inconclusive, NIH3T3 tox inconclusive
Cn1ccc2c(C(=O)NCC3CCC(=O)N3)nc(-c3ccccc3O)cc21 (configuration not stated)	HEK293 tox inconclusive, NIH3T3 tox 39.8µM
Cc1ccc(CN2CCC3(CC2)CC(=O)N(c2ccccc2)c2ccccc2O3)cc1	HEK293 tox 32µM, NIH3T3 tox 40µM
COc1cccc(CNC(=O)[C@@]23CCCC[C@H]2N(CCc2ccccc2)C(=O)CC3)c1OC	HEK293 tox inconclusive
CCCc1nc(C(=O)NCc2ccc(-n3ccnc3C)cc2)cs1	HEK293 tox 20µM, NIH3T3 tox inconclusive
Fc1ccccc1CN1CCNc2cc(Nc3ccccc3)ncc2C1	HEK293 tox 112µM, FLuc inh 20µM, NIH3T3 tox 50.1µM
CN1c2cc(C(=O)Nc3ccc(F)c(F)c3)ccc2C(=O)N2CCCCC21 (configuration not stated)	FLuc inh inconclusive
Clc1ccccc1C1Cn2nnc(-c3noc(-c4cc(C5CC5)[nH]n4)n3)c2CO1 (configuration not stated)	HEK293 tox inconclusive, NIH3T3 tox inconclusive
Cc1cccc(CC(=O)N2CCC[C@H](n3c(=O)n(Cc4ccccc4)c4cccnc43)C2)c1	HEK293 tox 40µM, hNpr1 antagonist inconclusive, NIH3T3 tox inconclusive
COc1ccccc1CN(Cc1ccccc1C)C(=O)[C@H]1CCC[C@H](O)C1	HEK293 tox 22.4µM
O=C(CNC(=O)c1cccc(-c2ccc(C(F)(F)F)cc2)c1)NCc1cccs1	HEK293 tox 39.8µM, NIH3T3 tox inconclusive (no result: hNpr1 antagonist, FLuc inh)
Cc1noc(C)c1-c1nccc2c(=O)cc(N(C)c3ccccc3)oc12	NIH3T3 tox inconclusive
CN(CCc1noc(C2CN(Cc3ccncc3F)C2)n1)C(=O)C1CC1	none (no result: hNpr1 antagonist, FLuc inh)
CCOc1ccccc1C(=O)NC1CCN(c2cc(-c3cccs3)[nH]n2)C1 (configuration not stated)	HEK293 tox inconclusive, NIH3T3 tox inconclusive
CC(C)CC(=O)N1CCC(Oc2nccnc2N(C)C)C1 (configuration not stated)	FLuc inh 32µM
COC(=O)CNC(=O)c1nc(-c2ccc(F)cc2)c2cnccn12	none
Cc1nn(-c2ccccc2)c2c1C(C1CC1)N(C1CN(C(=O)Cc3cccc(Cl)c3)C1)C2=O (configuration not stated)	HEK293 tox 25µM, NIH3T3 tox inconclusive (no result: hNpr1 antagonist, FLuc inh)
CCN1c2cc(C(=O)N3CCN(c4ccccc4)CC3)ccc2C(=O)N2CCCCCC21 (configuration not stated)	HEK293 tox 28µM
CN(c1ccccc1)c1cc(=O)c2ccnc(-c3cncnc3)c2o1	NIH3T3 tox 79.4µM
CCN1c2cc(C(=O)N3CCN(c4ccc(F)cc4)CC3)ccc2C(=O)N2CCCCC21 (configuration not stated)	HEK293 tox 45µM
Cc1cc(=O)n(CC(=O)Nc2cccc(Cl)c2)c(N(C)Cc2ccccc2)n1	HEK293 tox inconclusive, hNpr1 antagonist inconclusive, NIH3T3 tox inconclusive
COc1ccc(C2Cn3nnc(C(=O)N4CCN(C(=O)c5cc(F)ccc5Cl)CC4)c3CO2)cc1 (configuration not stated)	HEK293 tox inconclusive, hNpr1 antagonist 12.6µM, NIH3T3 tox inconclusive
COc1ccccc1Nc1ccnc(N2CCC(N[S+](=O)([O-])c3ccc(C)cc3)CC2)n1	HEK293 tox 32µM, NIH3T3 tox inconclusive (no result: hNpr1 antagonist, FLuc inh)
O=C(NCc1cnccn1)c1ccc(-c2ncc3cnc(-c4cccc(F)c4)cn23)cc1	HEK293 tox inconclusive, NIH3T3 tox inconclusive
Cc1noc(C)c1-c1cc2cc(CN(C)C)oc2c(NCC(C)C)n1	HEK293 tox 71µM, NIH3T3 tox 50µM
Cc1ccc([S+](=O)([O-])N2CCC(C(=O)N3CCCC(c4nc5ncccc5[nH]4)C3)CC2)cc1 (configuration not stated)	HEK293 tox 28µM, NIH3T3 tox inconclusive (no result: hNpr1 antagonist, FLuc inh)
CC1(C)C(=O)N(CCOc2ccccc2)[C@H]2CN(c3cccc(C(F)(F)F)c3)C[C@@H]2[S+]1(=O)[O-]	HEK293 tox 18µM, NIH3T3 tox 11µM
COCc1ccc2c(c1)c(OC(C)(C)C(=O)NCC1CCOCC1)nn2Cc1cccnc1	NIH3T3 tox 39.8µM
CC(C)c1ccc(CN2CCCC3(CCN(C(=O)c4ccnn4C)C3)C2)cc1 (configuration not stated)	HEK293 tox 40µM
O=C1CO[C@H]2CCN(Cc3ccc4c(c3)CCO4)CC[C@@H]2N1Cc1ccccc1	HEK293 tox inconclusive, NIH3T3 tox 100µM
COc1ccc(-c2cn3c(n2)CO[C@@H](CNC(=O)C2CCCC2)C3)cc1	FLuc inh 28.2µM
COCc1ncc(C)n1CC1CCN(S(=O)(=O)c2c(C)noc2C)CC1	none (no result: hNpr1 antagonist, FLuc inh)
CNC(=O)c1nc2cccnc2n(-c2ccccc2OC)c1=O	none (no result: hNpr1 antagonist, FLuc inh)
COc1ccccc1-n1c(=O)c(C(=O)N2CCN(C(=O)Nc3ccccc3)CC2)nc2cccnc21	none (no result: hNpr1 antagonist, FLuc inh)
CN(CCc1noc(C2CN(Cc3ccc(F)c(F)c3)C2)n1)C(=O)C1CC1	HEK293 tox inconclusive, NIH3T3 tox inconclusive
O=C(NCc1ccc(F)cc1F)c1ccc(N2CC3CC(C2)[C@H]2CCCC(=O)N2C3)nc1 (some centres not stated)	NIH3T3 tox 28µM
COc1ccc(OC)c(NC(=O)c2ccc3c(c2)N(C)C2CCCCN2C3=O)c1 (configuration not stated)	HEK293 tox inconclusive, FLuc inh inconclusive, NIH3T3 tox inconclusive
CN(Cc1ccc(-c2ccccc2)cc1)C(=O)C(C)(C)C	HEK293 tox 63µM, FLuc inh 35µM, NIH3T3 tox inconclusive
CCN1C(=O)CCc2cc(NC(=O)c3ccc(F)cc3)ccc21	HEK293 tox 39.8µM, FLuc inh inconclusive, NIH3T3 tox inconclusive
CC(C)c1noc(CC2CCN(C(=O)c3ccccc3Cl)CC2)n1	HEK293 tox inconclusive, NIH3T3 tox inconclusive
O=C(Nc1ccccc1)N[C@H]1[C@H](O)[C@@H](Oc2ccccc2)[C@@H]2OC[C@H]1O2	FLuc inh inconclusive
Cc1ccc(NC(=O)c2ccc3oc(-c4ccncc4)nc3c2)cc1	HEK293 tox inconclusive (no result: hNpr1 antagonist, FLuc inh)
CN1c2cc(C(=O)Nc3ccc4c(c3)CCC4)ccc2C(=O)N2CCCCC21 (configuration not stated)	HEK293 tox inconclusive, FLuc inh 28.2µM, NIH3T3 tox inconclusive
C#CCNC(=O)[C@@H]1Cc2cn(Cc3nccn3C)c3cccc(c23)[C@H](CC(C)C)N1	HEK293 tox inconclusive, NIH3T3 tox inconclusive
Cc1ccc(-c2cccc(C(=O)N3CCCC(O)(CN4CCCC4)C3)c2)o1 (configuration not stated)	HEK293 tox inconclusive
COc1ccc(C(=O)NC[C@@H]2C=C(C)[C@H](Cc3nnc(-c4ccncc4)o3)C[C@H]2C(C)C)cc1	HEK293 tox 50µM, hNpr1 antagonist inconclusive, NIH3T3 tox inconclusive
Cn1ncc2c(C(=O)NCC(F)(F)F)cc(-c3ccc(Cl)cc3Cl)nc21	none (no result: hNpr1 antagonist, FLuc inh)
CC(=O)N1CCN(c2ccc3nnc(-c4ccccc4)n3n2)CC1	NIH3T3 tox inconclusive (no result: hNpr1 antagonist, FLuc inh)
COc1ccc(-c2cc(-c3ccc(OC)nc3)cn3cncc23)cc1	HEK293 tox 89.1µM, NIH3T3 tox 39.8µM
COC(=O)NCCNC(=O)c1ccc(-c2cncnc2)cc1	none (no result: hNpr1 antagonist, FLuc inh)

Screening data: PubChem BioAssay, National Center for Advancing Translational Sciences (NCATS)
